# Compound activity deposited in PubChem BioAssay by National Center for Advancing Translational Sciences (NCATS).
# CtBP-E1A blk: inhibitors of CtBP/E1A interaction. AlphaScreen GST-E1A/His-CtBP binding, 1536-well; active compounds read low. activity change, % (concentration not given with the values). actives 0.49% (n = 340,000); in the data active = activity change below about -65%; inconclusive = mostly about -30% to -63%; note: % is set by controls: 0 for no effect and ±100 for the full control effect
#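 GST-E1A and His-tagged CtBP (125 nM each as 5X stock) were preincubated with pin-transferred compound for 2 h at 37 °C in the dark, then glutathione donor and nickel acceptor beads were added for 1 h before AlphaScreen reading.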
# RORgamma inh: ROR gamma (mouse) transcription inhibition | Potency, µM (highest dose often 53.6 µM), for the others: at the top dose activity change, negative = inhibition, hits mostly inhibitors | actives 5.4% (n = 310,000) | Drosophila S2 Gal4-RORgamma UAS-luciferase reporter, 20 h | P51450 | AID 2551; note: potency is the fitted concentration of half-maximal effect; % is set by controls: 0 for no effect and ±100 for the full control effect; nearly all actives have a fitted effect of over 60% in size
#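 Schneider cells (Drosophila), stable Gal4 DBD–ROR gamma + UAS-luc; 1 hr cmpd preincubation; Cu2+ induction 700 uM final; 20 hr ambient; luminescence.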
# VP16 counter: inhibits Gal4-VP16 luciferase reporter, ROR gamma counter-screen | Drosophila S2 Gal4-VP16 UAS-luciferase, luminescence, 20 h | Potency, µM (titrated, usually from 53.6 µM), without a hit: at the highest dose activity, negative = inhibition, usual class: inhibitors | actives 3.5% (n = 310,000) | AID 2546;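 note: Gal4-VP16 expression switched on by copper sulfate through the metallothionein promoter; potency is the fitted concentration of half-maximal effect; % is set by controls: 0 for no effect and ±100 for the full control effect; nearly all actives have a fitted effect of over 50% in size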
# Six1-Eya2 blk: inhibitors of human Six1/Eya2 interaction. AlphaScreen GST-Six1/His-Eya2 binding, biochemical; active compounds read low. activity change, % (no concentration beside the values). actives 0.56% (n = 360,000); in the data active = activity change below about -65%; inconclusive = mostly about -30% to -63%; note: % is set by controls: 0 for no effect and ±100 for the full control effect
# Target sequence (O00167 whole entry, looked up): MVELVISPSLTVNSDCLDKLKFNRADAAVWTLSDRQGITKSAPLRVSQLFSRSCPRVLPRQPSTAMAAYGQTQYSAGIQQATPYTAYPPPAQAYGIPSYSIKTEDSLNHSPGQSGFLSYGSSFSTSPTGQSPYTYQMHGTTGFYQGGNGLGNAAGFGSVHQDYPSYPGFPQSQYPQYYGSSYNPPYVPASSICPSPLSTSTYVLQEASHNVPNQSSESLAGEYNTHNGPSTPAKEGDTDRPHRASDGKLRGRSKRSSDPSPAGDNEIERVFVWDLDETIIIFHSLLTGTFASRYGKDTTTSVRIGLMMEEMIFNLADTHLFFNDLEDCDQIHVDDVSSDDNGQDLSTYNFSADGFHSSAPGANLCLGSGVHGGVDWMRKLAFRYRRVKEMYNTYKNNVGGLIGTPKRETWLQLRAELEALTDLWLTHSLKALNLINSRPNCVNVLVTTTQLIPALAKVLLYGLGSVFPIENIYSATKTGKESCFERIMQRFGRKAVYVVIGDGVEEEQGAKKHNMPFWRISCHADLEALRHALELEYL
# Target sequence (Q15475 whole entry, looked up): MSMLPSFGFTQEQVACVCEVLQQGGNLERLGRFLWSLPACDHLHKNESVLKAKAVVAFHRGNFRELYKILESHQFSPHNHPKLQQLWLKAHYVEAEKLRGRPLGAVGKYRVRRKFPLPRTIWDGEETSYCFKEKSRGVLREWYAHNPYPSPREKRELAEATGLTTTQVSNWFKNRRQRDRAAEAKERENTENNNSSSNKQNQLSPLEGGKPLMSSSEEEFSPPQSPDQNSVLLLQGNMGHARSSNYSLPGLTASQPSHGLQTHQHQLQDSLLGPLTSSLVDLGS
#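 Homogeneous AlphaScreen proximity assay pairing GST-Six1 with His-tagged Eya2 (added as 5X mix: 250 nM and 500 nM) in 50 mM Tris pH 8.0, 300 mM NaCl, 1 mM TCEP. Glutathione donor and nickel acceptor beads; 1 h, 37 °C, dark.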
# CBFb-RUNX1 inh: inhibitors of human CBF-beta and RUNX1 interaction; AlphaScreen CBFb-His/RUNX1-biotin binding, biochemical; Potency, µM (doses to about 59.8 µM), for inactives: at the highest dose activity, negative = inhibition, most hits filed as inhibitors; AID 1477; 230,000 tested, under 10 active; Q01196+Q13951; note: % of control where 0% means no effect
#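 Room-temperature protein-protein interaction test with 30 nM each of His-tagged CBF-beta and biotinylated RUNX1, 15 min with compound, then 90 min with nickel plus streptavidin beads. Signal read in AlphaScreen mode.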
# MBNL1-CUG inh: blocks human MBNL1 binding to CUG repeat RNA | Q9NR56 | TR-FRET MBNL1-His/biotin-(CUG)12 binding, 665/545 ratio | Potency, µM (top dose mostly 57.5 µM), without a hit: at the highest dose activity change, negative = inhibition, hits mostly inhibitors | actives 0.036% (n = 280,000) | AID 2675; active = well fitted inhibition curve with a large enough effect in the signal ratio, with a control signal flat, not every such curve was filed as active; inconclusive = small, poorly fitted or top-dose-only effect, or effect the other way, or a change in a side signal; inactive = no such curve, though single readings can be large or run the other way; the % refers to the signal ratio; note: potency is the fitted concentration of half-maximal effect; % is set by controls: 0 for no effect and ±100 for the full control effect
#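 TR-FRET readout: Ex 340 nm, 665/545 nm emission ratio, normalized to buffer-only (basal) and MBNL1-(CUG)12 controls. Complex of MBNL1-His with Biotin-(CUG)12, compounds 92 nM–58 uM, incubated 60 min at room temperature.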
# An asterisk follows results filed as active; ? = inconclusive; nt = no result given; [ ] = remark or other dose. Only some compounds are listed: those with a hit (about 5.5% of all), similar ones and a draw of the others. Unless noted, calls come from the whole dose curve; as a rule, active = well fitted curve in the direction sought with a large enough effect; inconclusive = small, poorly fitted or top-dose-only effect, or another doubt; inactive = no such curve, though single readings can be large; an effect the other way counts as inactive or inconclusive.
SMILES,CtBP-E1A blk,RORgamma inh,VP16 counter,Six1-Eya2 blk,CBFb-RUNX1 inh,MBNL1-CUG inh
Cc1ccc(S(=O)(=O)c2ccc(-n3nc(C)cc3N)cc2)cc1,1,2%,-7%,-12,5%,-4%
CCOC(=S)SSC(=S)OCC,nt,11%,0%,nt,nt,nt
Cc1ccc(NC(=S)NCc2cccnc2)cc1,3,-2%,9%,-4,2%,-3%
O=C(C1CCC(Cn2c(=S)[nH]c3ccccc3c2=O)CC1)N1CCOCC1 (centres undefined),-5,11µM*,?,-2,5%,-11%
O=C(NC(NNc1ccc([N+](=O)[O-])cc1)(C(F)(F)F)C(F)(F)F)c1ccc(Cl)cc1,0,16µM*,?,-11,-1%,4%
O=C(CNC(=O)c1ccccc1Br)NCC(c1ccco1)N1CCCCC1 (centres undefined),-7,nt,nt,5,nt,nt
O=C(N[C@@H](Cc1ccccc1)C(=O)OCc1ccccc1)c1nc[nH]c1C(=O)N1CCc2ccccc2C1,-20,13µM*,?,-12,2%,1%
CN1CCN(C(=S)Nc2ccc(Oc3ccccc3)cc2)CC1,2,11µM*,0%,-9,?,-6%
COCC(=O)N1CCC[C@@]2(CCN(c3ccccn3)C2)C1,nt,20%,-4%,nt,nt,nt
Cc1cccc(-n2c(=O)c3c4c(sc3n3c(=S)[nH]nc23)CCC4)c1,5,?,?,0,3%,-1%
CCCOc1ccc(CNC(=S)NCc2ccc(OC(C)C)cc2)cc1,2,7.1µM*,7.1µM*,-6,8%,nt
CC(NC(=O)c1ccccc1)C(=O)N/N=C/c1cccc([N+](=O)[O-])c1 (centres undefined),0,14%,6%,-10,11%,?
COc1ccc(-n2c(=S)[nH]c3cc(C(=O)Nc4ccc(C)c(F)c4)ccc3c2=O)c(OC)c1,-12,5µM*,13µM*,-13,nt,4%
CCCN(CC(=O)Nc1ccccc1Br)CC(=O)Nc1ccc(F)c(F)c1F,4,-3%,4%,-4,12%,-6%
COC(=O)NCc1ccc2c(c1)OCO2,2,-5%,-2%,3,3%,1%
O=[N+]([O-])c1ccc2nc(N3CCCC3)sc2c1,nt,17%,-7%,3,nt,?
COc1cc(C(=O)OCC(=O)c2cc(C)n(C)c2C)cc(OC)c1OC,-6,-1%,-3%,-11,-6%,-5%
COc1ccc(NC2=NC(=S)N(c3cccc(C)c3)C23CCCCC3)cc1,-3,2µM*,?,-1,0%,-1%
O=C(N/N=C/c1cc([N+](=O)[O-])ccc1O)C1C2CCCCC21 (centres undefined),nt,0.89µM*,2.8µM*,nt,-10%,9%
COc1ccc(NC(=O)CN(C)S(=O)(=O)c2ccc(Cl)cc2)cn1,nt,nt,nt,2,nt,nt
CN(Cc1ccccc1)C(=O)c1cccc(NC(=O)C2CCCN(C(=O)OC(C)(C)C)C2)c1 (centres undefined),5,nt,nt,-2,nt,nt
CCOC(=O)c1csc(Nc2nc3ccc(F)cc3s2)n1,-2,7.9µM*,?,0,-1%,41%
O=C(Cn1cnc([N+](=O)[O-])n1)N/N=C/c1cc(Cl)ccc1O,-94*,7.1µM*,?,-92*,-25%,?
CC(=O)Oc1ccc2c(c1)CCC1C2CC[C@]2(C)C(=O)CCC12 (some centres undefined),nt,16%,6%,nt,18%,nt
CC(C)c1ccc(NC(=S)N2CCN(Cc3ccccc3)CC2)cc1,nt,7.9µM*,?,-3,8%,0%
SMILES,CtBP-E1A blk,RORgamma inh,VP16 counter,Six1-Eya2 blk,CBFb-RUNX1 inh,MBNL1-CUG inh
O=C(Oc1cccc2cccnc12)c1ccc(Br)o1,-8,11µM*,?,-23,-1%,7%
Cc1cccc(NC(=S)N/N=C2\CC(C)(C)Oc3ccc(O)cc32)c1,-25,4.5µM*,3.2µM*,-28,?,-2%
O=C(NC(=S)N1CCc2ccccc21)c1ccccc1Cl,0,0.45µM*,1µM*,-1,nt,-3%
COc1ccc(N=c2scc(-c3ccc(S(=O)(=O)N4CCOCC4)cc3)n2CCCO)cc1,nt,?,5.6µM*,nt,-27%,?
O=[N+]([O-])c1ccc(/C=C2\CCC(C3=CCCC3)=C2N2CCOCC2)cc1,15,?,4µM*,1,-21%,?
CC(C)CN(C(=O)CC1OC(=O)c2ccccc21)c1c(N)n(Cc2ccccc2)c(=O)[nH]c1=O (centres undefined),5,nt,nt,4,nt,nt
Cc1cc(C)cc(Cn2ncc(Cl)c(Cl)c2=O)c1,6,?,11µM*,-2,2%,291%
Cc1ccc2nc(NC(=O)C3CC3C)sc2c1 (centres undefined),-1,7.1µM*,-13%,0,nt,0%
CC(NC(=O)COC(=O)c1cc(NS(=O)(=O)c2ccc(Cl)c([N+](=O)[O-])c2)ccc1O)C1CC2CCC1C2 (centres undefined),0,?,11µM*,0,?,10%
Cc1cc(C)n(-c2nc3ccccc3nc2N2CCCCCC2)n1,67,11µM*,-12%,64,?,1%
C/C1=C\[C@@H](O)C(C(C)C)C(OC(=O)c2ccc(O)cc2)C/C(C)=C/CC1 (some centres undefined),nt,-17%,?,nt,5%,nt
COc1ccc(-c2csc(NC(=S)NC(=O)c3ccco3)n2)cc1,nt,7.1µM*,-2%,-2,-1%,-10%
O=C(Nc1ccc(N2CCOCC2)c(Cl)c1)c1ccc(Cl)cc1,7,35%,-8%[10 µM],1,2%,3%
CCC(=O)NC(c1ccc(OC)cc1)c1cc(Cl)c2cccnc2c1O (centres undefined),?,-31%,2%,?,0%,-5%
C=C(C)CNC(=S)NNC(=O)CCn1c2ccccc2c2ccccc21,0,7.1µM*,?,-3,-5%,7%
CCc1nc2ccc(C(=O)Nc3ccc(C(N)=O)cc3)cn2c1N(CCC(C)C)CCN(C)C,1,nt,nt,2,nt,nt
O=C(Nc1ccc(-c2nc3ccccc3o2)c(O)c1)c1cc(-n2cnnc2)ccc1Cl,-4,8.9µM*,?,-9,-11%,17%
O=C(NCc1cccs1)C1CCN(S(=O)(=O)c2cccc([N+](=O)[O-])c2)CC1,1,24%,4%,8,nt,?
O=C(NNC(=S)Nc1ccc(F)c(Cl)c1)C1CC1,6,-40%,-23%,4,9%,-9%
